Most compounds without a hit are left out; they make up all but 9% or so of the library.
HPGD block – blocks human HPGD enzyme activity | P15428 | purified HPGD, NADH fluorescence kinetic, PGE2 substrate | AID 894 | Potency, µM, actives largely listed as inhibitors | 150,000 tested, 4.3% active; active means well fitted inhibition curve with a large enough effect, not every such curve was filed as active; inconclusive means small, poorly fitted or top-dose-only effect, or another doubt; inactive means no such curve, though single readings can be large or run the other way
Target sequence (P15428 whole entry, looked up): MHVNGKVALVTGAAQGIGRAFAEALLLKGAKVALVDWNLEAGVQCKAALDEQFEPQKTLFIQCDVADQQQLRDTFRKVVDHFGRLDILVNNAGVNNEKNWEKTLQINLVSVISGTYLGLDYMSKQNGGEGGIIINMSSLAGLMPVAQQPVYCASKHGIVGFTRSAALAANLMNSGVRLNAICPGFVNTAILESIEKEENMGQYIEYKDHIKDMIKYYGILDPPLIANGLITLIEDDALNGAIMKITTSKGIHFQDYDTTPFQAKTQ
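NADH formation kinetics: reaction with 30 uM PGE2 and 1 mM NAD+ (final), 20 nM enzyme, Tris-HCl pH 8 with Tween 20, after 15 min compound preincubation at room temperature. Fluorescence change, last versus first of five reads.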
IMPase Li inh – cell-permeable IMPase inhibitors with lithium potentiation; CHO-M1 cells, IP1 TR-FRET (IP-One), carbachol + lithium; Potency, µM (series often up to 59.4 µM), most hits filed as inhibitors; 210,000 tested, 0.35% active; AID 1457;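 further: IP1 builds up when IMPase is blocked and the TR-FRET signal falls; nearly all actives have a fitted effect of over 50% in size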
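CHO-M1, 2000 cells/well, 16–30 h culture; cpd + low Li+, 30 min 37C; lysis with d2-IP1/Eu-anti-IP1 Ab, 10 min RT; TR-FRET 665/620 ratio and 620 channel; AC50 via Hill.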
Luc counter – Kinase-Glo luciferase inhibition (counter-screen); Q27757; Kinase-Glo luciferase, ATP luminescence, 8 min; Potency, µM (top dose mostly 38.3 µM), most hits filed as inhibitors; 200,000 tested, 0.28% active; AID 1379; further: nearly all actives have a fitted effect of over 60% in size
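Light output from Kinase-Glo luciferase with luciferin and 10 uM ATP in 50 mM imidazole pH 7.2, KCl, MgCl2, Tween 20, BSA; compound pin-delivered, 8-min ambient incubation, then luminescence read.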
Lamin A splicing – modulators of lamin A splicing; Potency, µM (titrated, usually from 46.1 µM), most hits filed as inhibitors; HeLa LMNA splicing GFP/RFP minigene ratio, 48 h; 200,000 tested, 0.01% active; active means well fitted inhibition curve with a large enough effect in the signal ratio, with a control signal flat, not every such curve was filed as active; inconclusive means small, poorly fitted or top-dose-only effect, or effect the other way, or a change in a side signal; the % refers to the signal ratio
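S3 HeLa cells stably expressing lamin A-EGFP splicing minigene plus DsRed2, 600 cells/well, 48 h compound exposure at 37C. Laser-scanning cytometry; analysed as GFP (500-530 nm)/RFP (575-640 nm) total intensity ratio; 0.5% DMSO vehicle.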
ALDH1A1 block – ALDH1A1 (human) enzyme inhibition; Purified ALDH1A1, NADH fluorescence, propionaldehyde substrate; P00352; Potency, µM (series often up to 75.3 µM), hits mostly inhibitors; 220,000 tested, 7.3% active; active means well fitted inhibition curve with a large enough effect, not every such curve was filed as active; inconclusive means small, poorly fitted or top-dose-only effect, or another doubt; inactive means no such curve, though single readings can be large or run the other way
Numbers stand for hits; 0 = inactive; ? = inconclusive; - = not tested or not shown; ! = repeats disagree; [ ] = dose if it differs, or a comment. Unless noted, the call rests on the fitted dose curve; in most records, active means well fitted curve in the direction sought with a large enough effect; inconclusive means small, poorly fitted or top-dose-only effect, or another doubt; inactive means no such curve, though single readings can be large; an effect the other way counts as inactive or inconclusive.

SMILES	HPGD block	IMPase Li inh	Luc counter	Lamin A splicing	ALDH1A1 block
O=C(Nc1ccc(C(=O)N2CCOCC2)cc1)Nc1ccc(Cl)cc1Cl	-	0	0	-	0
O=c1c2c([N+](=O)[O-])cc([N+](=O)[O-])cc2sn1-c1ccc(Br)cc1	2.24µM	0	0	0	1.41µM
CSc1ncc(OCc2ccccc2)c(=O)[nH]1	-	-	-	?	0
O=C(CSc1cn(Cc2ccccc2)c2ccccc12)NCc1ccc(F)cc1	0	0	0	0	7.9µM
CCc1ccc(Sc2cc(C(=O)NCc3ccccc3OC)c3ccccc3n2)cc1	-	-	-	0	-
CCCCc1ccc(CC(=O)O)cc1	32µM	0	0	0	14µM
CN(C)S(=O)(=O)c1cccc(NC(=S)NCc2ccco2)c1	-	0	0	-	32µM
CN(C)c1ccc(/C=N/NC(=O)c2ccco2)cc1	0	0	?	0	?
OCC1O[C@H](Oc2ccc(O)cc2)C(O)C(O)C1O (some centres undefined)	0	0	0	0	0
CCOc1ccc(OCC(=O)Nc2nccs2)cc1	-	0	11µM	-	0
O=C(NCc1ccco1)C1CCN(C(=O)c2cc3sccc3n2Cc2ccc(F)cc2)CC1	0	0	0	?	4.47µM
CCOC(CNC(=O)c1ccc2nc(N3CCC(C)CC3)sc2c1)OCC	0	0	0	0	14.1µM
CC(C)(C)c1nnc2sc(SCC(=O)c3ccc(Cl)cc3)nn2c1=O	28µM	0	0	?	4.5µM
C/C(=N\NC(=O)C1(C)CC1(Br)Br)c1ccc(NC(=O)c2ccc(C)o2)cc1 (centres undefined)	18µM	0	0	0	0
C=CCNC(=S)Nc1sc2c(c1C#N)CCCC2	-	0	0	0	?
CCCCNc1oc(-c2ccc(OC)cc2)nc1S(=O)(=O)c1ccccc1	?	0	0	0	22.4µM
CCc1nc(N[C@@H](Cc2c[nH]c3ccccc23)C(=O)O)c2oc3ccccc3c2n1	0	0	0	0	0
Cc1cc(Cl)c(OCCCCNC(C)(C)C)c(Br)c1	0	0	0	0	0
CC1Cc2ccccc2N1C(=O)CN1C(=O)C(=O)N(Cc2ccccc2)C1=O (centres undefined)	0	0	0	0	32µM
O=C(/C=C/c1ccc(-c2ccccc2[N+](=O)[O-])o1)c1ccccc1	0	0	0	0	18µM
C/C(Cl)=C\COc1cc(C)nc2c(Br)cccc12	-	0	0	-	0
CCOC(=O)c1ccc(NC(=O)Cn2nnc(-c3ccccc3)n2)cc1	-	-	-	?	25.1µM
CC(=O)c1ccc(C2C=CC(Oc3ccc(-c4ccccc4)cc3)C(CO)O2)cc1 (centres undefined)	-	-	-	-	0[13.5 µM]
CCc1ccc(NC(=O)Cc2csc(COc3cccc(C)c3)n2)cc1	-	-	-	0	-
O=C1NC(=O)[C@@H]2C3c4ccccc4C=CN3[C@H](C(=O)c3cccs3)[C@H]12 (some centres undefined)	0	0	0	0	25µM
SMILES	HPGD block	IMPase Li inh	Luc counter	Lamin A splicing	ALDH1A1 block
COc1ccc(C(=O)C2CCCN(C(=O)c3cc(C(C)C)no3)C2)cc1F (centres undefined)	-	0	-	-	1.58µM
Cc1cc(C)nc(-n2cc(C(=O)c3cc(F)ccc3O)cn2)n1	0	0	0	0	10µM
CC(C)c1nc(SCC(=O)Nc2c[nH]c(=O)[nH]c2=O)c2cnn(-c3ccccc3)c2n1	-	0	0	-	0
O=C(Nc1cccc(-c2cn3c(n2)SCC3)c1)c1ccc(Br)o1	-	0	0	?	15.8µM
CC(C)C(=O)Nc1ccc(C(=O)N2CCN(C(=O)c3ccco3)CC2)cc1	0	0	0	0	0
COc1cc(/C=C2\SC(=S)NC2=O)ccc1OS(=O)(=O)c1ccccc1	8.91µM	0	0	?	6.31µM
Cc1ccc(NC(=O)c2ccc(NCc3ccc(F)cc3)nc2)cc1	-	0	0	0	?
COc1cc(S(=O)(=O)N(C)C2CCCCC2)c(C)cc1C	-	0	0	-	0
CCCc1[nH]nc2c1C(c1ccccc1OC)C(C#N)=C(N)O2 (centres undefined)	0	0	0	0	?
Cc1ccc(C)c(Cn2nnc3c(=O)[nH]c(C4CCCN(C(=O)CC(C)C)C4)nc32)c1 (centres undefined)	10µM	0	0	0	0
O=C(NCc1ccco1)c1ccc(N2CCCC2=O)cc1	25µM	0	0	?	0
CCOc1cc(C=O)ccc1OCCSc1ccc(C)cc1	18µM	0	0	0	?
O=C(CN1CCOCC1)NNc1nc(-c2ccccc2)c2cc(Br)ccc2n1	-	0	0	0	?
Cc1nc(C)c(CCNS(=O)(=O)c2ccc(F)cc2)s1	-	-	-	0	-
Cc1ccc(OCC(=O)Nc2cc(-c3cccc(C)c3)nn2-c2ccccc2)cc1	-	-	-	0	-
CN(CCc1ccccn1)C(=O)c1nn2c(C(F)(F)F)cc(-c3ccco3)nc2c1Cl	0	0	0	0	25µM
CCOC(=O)N1CCC(NC(=O)CCC(=O)N2CCOc3ccc(C)cc32)CC1	-	-	-	0	?
COc1ccc(N/C=C/C(=O)C(C)(C)C)cc1	-	0	0	-	0
Nc1cc2nsnc2cc1Br	0	?	0	0	7.9µM
CN(C)S(=O)(=O)c1cccc(NC(=S)Nc2ccc(Cl)cc2Cl)c1	?	0	0	0	13µM
COc1ccc(CCNC(=O)c2ccncc2)cc1OC	0	0	0	0	0
O=S(=O)(c1ccc(NC(=S)NCCC(c2ccccc2)c2ccccc2)cc1)N1CCOCC1	0	0	0	?	13µM
Cc1cc(C(=O)N2CCCC(CNS(=O)(=O)c3cccs3)C2)nn1C (centres undefined)	-	0	0	?	18µM
COc1ccc(Nc2nnc(-c3ccc(C)cc3)c3ccccc23)cc1C(=O)N1CCCCC1	?	0	0	?	?
Cc1cc(C2N=C(N)Nc3nc4ccccc4n32)c(C)n1-c1ccccc1Cl (centres undefined)	0	0	0	0	1.12µM
Cc1nc(CC(C)C)cc(C(=O)N2CCCC(CNS(=O)(=O)c3cccs3)C2)n1 (centres undefined)	-	0	0	?	0
CN(C)c1ccc(C(=S)Nc2ccccc2)cc1	0	0	0	0	?
CN(CCCNC(=O)c1cc2c(Cl)nc3ccccc3c2s1)Cc1ccccc1	-	0	0	?	28µM
O=C(Nc1nccs1)c1ccc(-c2ccc([N+](=O)[O-])cc2)o1	-	0	0	?	22µM
